Data on 40 molecules can be found in PubChem BioAssay (Tox21).

Results filed as inconclusive are left out. Activity calls are given as the source filed them. The call rests on the fitted dose curve; in most records, active means well fitted cell-killing curve with a large enough effect in the repeat runs; inconclusive means weak or mixed curves, or effect the other way; inactive means flat fitted curve, though single readings scatter.
On the % scale 0 is the no-effect control and ±100 the full control effect; potency means the concentration at half of the fitted maximal effect.

A short description of this assay: qHTS assay to identify small molecule antagonists of the estrogen receptor alpha (ER-alpha) signaling pathway using the BG1 cell line in the presence of 0.1 nM 17-beta-estradiol - cell viability counter screen (AID 1259241). Further: nearly all actives have a fitted effect of over 40% in size. Conditions: VM7Luc4E2 (BG1) viability, CellTiter-Fluor protease, 22 h, 0.1 nM estradiol agonist added; series mostly up to 92.4 µM; activity change, negative = cytotoxicity: at the top concentration. The source says: National Center for Advancing Translational Sciences [NCATS]
NIH Chemical Genomics Center [NCGC]
U.S. Environmental Protection Agency [EPA]
National Institutes of Environmental Health Sciences [NIEHS]
National Toxicology Program [NTP]
U.S. Food and Drug Administration [FDA]
Estrogen receptor (ER), a member of the nuclear hormone receptor plays an important role in development, metabolic homeostasis and reproduction. Two subtypes of ER, ER-alpha and ER-beta, have similar expression patterns with some uniqueness in both types. Endocrine disrupting chemicals (EDCs) and their interactions with steroid hormone receptors like ER causes disruption of normal endocrine function. Therefore, it is important to understand the effect of environmental chemicals in ER signaling pathway. For identifying ER antagonists, VM7Luc4E2 cell line was used to screen against Tox21 compound libraries.
VM7Luc4E2 cell line (provided by Denison MS, University of California) endogenously express full-length ER-alpha and is stably transfected with a plasmid containing four estrogen responsive elements (ERE) upstream of a luciferase reporter gene. The current screening for identification of ER-alpha inhibitors against Tox21 compound libraries used lower concentration (0.1 nM) of 17beta-Estradiol as a stimulator. The cytotoxicity of the Tox21 compound libraries against VM7Luc4E2 cell line was tested by measuring live-cell protease activity using CellTiter-Fluor assay in the same wells.
Tox21 Assay Protocol Summary:
VM7Luc4E2 cells were cultured in phenol red free assay medium containing 10% charcoal stripped FBS for 5 days prior to the assay. The cells were dispensed at 4,000 cells/well in 4 uL of assay medium into white wall/solid-bottom 1536-well plates (Corning Life Sciences, Corning, NY) using a Multidrop Combi (ThermoFisher Scientific, Waltham, MA) dispenser. After the assay plates were incubated at 37C and 5% CO2 for 24 hr, 23 nL of compounds dissolved in DMSO, positive controls or DMSO only was transferred to the assay plates by a Pintool station (Kalypsys, San Diego, CA). The transfer of compounds was followed by the addition of 1 uL of 0.1 nM (final concentration) agonist (17beta-Estradiol)/assay medium using a Flying Reagent Dispenser (FRD, Aurora Discovery, San Diego, CA). The plates were incubated at 37C and 5% CO2 for 22 hr. For cytotoxicity assay, 1 uL of CellTiter-Fluor reagent (Promega Corporation, Madison, WI) was added to each well using the FRD and after 30 min incubation at 37C and 5% CO2, The fluorescence intensity was measured using ViewLux plate reader (PerkinElmer, Shelton, CT).
On the technique in general: In qHTS, concentration-response curves come from the screen itself.
For the molecule `Cc1cc(Nc2ccc(O)cc2)ccc1N`, the Potency was 27.2 µM (active).

Turning to `COc1cc(C(C)C)c2c(c1)S(=O)(=O)N(COc1cc(=O)n3cccc(OCCN4CCCCC4)c3n1)C2=O`, the activity change, negative = cytotoxicity was -4.33% [at 19 µM] (inactive). As to `O=C(O)CC(=O)O`, the “activity change, negative = cytotoxicity” value is 13% (inactive). Still for that read-out and setting: under `CC(C)=C1CC[C@@H](C)CC1=O` stands 8.26% (inactive); under `c1cc[nH]c1`, -4.8% (inactive). With `C/C=C/C(=O)C1=C(C)CCCC1(C)C`, the “activity change, negative = cytotoxicity” value was 0.0256% (inactive). On to `Cc1ccc(N)cc1O`, for which the Potency is 61.1 µM (active). On to `Cc1ccc2ccc3cccc4ccc1c2c34`, for which the “activity change, negative = cytotoxicity” value was 5.49% (inactive). On the same count and under the same terms, under `CC(C)OC(=O)c1cc(C(=O)OC(C)C)cc([N+](=O)[O-])c1` stands -0.598% (inactive). On the same count and under the same terms, under `CCc1c(C(=O)O)c(=O)cnn1-c1ccc(Cl)cc1` stands -5.62% (inactive); under `NC(=O)c1nc(-c2cccc(-c3cc(F)ccc3OCC(F)(F)C(F)(F)F)c2)n[nH]1`, -20.4% (inactive); under `O=C(c1ccccc1)c1cc(Cl)ccc1O`, 13.8% (inactive).

Take `CCC(C)C(=O)OC` (stereo not given): the “activity change, negative = cytotoxicity” value is -4.23% (inactive). With `COC(=O)[C@]1(C)CCC[C@@]2(C)[C@H]1CC=C1C=C(C(C)C)CC[C@@H]12`, the “activity change, negative = cytotoxicity” value was -2.45% (inactive).

As for `CCC(=O)CC(C)CC` (stereo not given), the activity change, negative = cytotoxicity was -17.1% [at 0.349 µM] (inactive). In the case of `CCN(CC)c1cccc(C)c1`, the “activity change, negative = cytotoxicity” value is 4.4% (inactive). In the case of `CCOB(OCC)OCC`, the “activity change, negative = cytotoxicity” value was 2.23% (inactive).

Consider `COc1cc(C(=O)NS(=O)(=O)c2ccccc2C)ccc1Cc1cn(C)c2ccc(NC(=O)OC3CCCC3)cc12`, for which the “activity change, negative = cytotoxicity” value was -4.95% [at 42.5 µM] (inactive).

For `C=CC(=O)OCCOCC(CC)(COCCOC(=O)C=C)COCCOC(=O)C=C`, the Potency was 14.3 µM (active).

Consider `COc1cccc(OC)c1O`, for which the “activity change, negative = cytotoxicity” value is 0.202% (inactive). Regarding `CSc1c(Cl)c(Cl)c(Cl)c(Cl)c1Cl`, the “activity change, negative = cytotoxicity” value was 2.06% (inactive). On the same count and under the same terms, then `CC(C)c1cccc(C(C)C)c1N1C(=O)c2ccc(O)cc2C1=O`, with -0.977% (inactive); and `Cc1ccc(O)cn1`, with 5.88% (inactive). Still for that read-out and setting: under `CCCCCCCC(=O)OCC` stands -1.25% (inactive). With `O=Nc1ccc(NO)cc1`, the “activity change, negative = cytotoxicity” value was -17.4% (inactive).

As to `CCCCC(CC)COC(=O)c1ccc(O)cc1` (stereo not given), the Potency result was “inactive”. Take `CCNc1nc(NC(C)CC)nc(OC)n1` (stereo not given): the “activity change, negative = cytotoxicity” value was 10.1% (inactive). For `CC(C)(C)c1cc(/C=C2\SC(=N)NC2=O)cc(C(C)(C)C)c1O`, the “activity change, negative = cytotoxicity” value was -25.5% (inactive). The same measure, in the same setting: under `Clc1ccccc1CN1CCc2sccc2C1` stands -10.7% [at 42.5 µM] (inactive); under `C=C(C)C(=O)OCCC[Si](Cl)(Cl)Cl`, 2.52% (inactive). On the same count and under the same terms, then `NC(=O)c1ccccc1N`, with 5.98% (inactive); and `CCCCCCCCCCOCC(O)CN` (stereo not given), with 0.0286% [at 42.5 µM] (inactive). Regarding `CC1=CP(=O)(c2ccccc2)CC1` (stereo not given), the “activity change, negative = cytotoxicity” value is 0.409% (inactive).

Regarding `CCCCCCCCCCCCN(CCO)CCO`, the “activity change, negative = cytotoxicity” value is -1.22% (inactive). Take `C(=C/c1ccccc1)/c1ccccc1`: the “activity change, negative = cytotoxicity” value is 0% (inactive). `CC(C)(c1cc(Br)c(O)c(Br)c1)c1cc(Br)c(O)c(Br)c1`: the Potency result was “inactive”. Same read-out and setting: then `C/C=C/C(=O)Oc1c(CCCCCC(C)C)cc([N+](=O)[O-])cc1[N+](=O)[O-]`, with 27.3 µM (active). As to `c1cc(OCC2CO2)cc(OCC2CO2)c1` (stereo not given), the “activity change, negative = cytotoxicity” value was -22.3% (inactive).

For `CCOC(/C=C(\C)CCC=C(C)C)OCC`, the “activity change, negative = cytotoxicity” value is 2.38% (inactive). The same measure, in the same setting: under `O=C=NCc1cccc(CN=C=O)c1` stands -0.0453% [at 19 µM] (inactive).
